Assay results reported in the supplement of paper PMC11001985.
Unmarked numbers belong to inactive results.

The targets below were run with C#CCNC(=O)CCSSCCC(=O)NCCc1ccc(C=O)c(C=O)c1 (assay: lysine labeling ratio R10:1 (500 µM / 50 µM probe), SILAC-ABPP in living cells; higher = lower intrinsic lysine reactivity toward the probe, active = 2 or less). Conditions: HeLa; probe concentrations 500 vs 50 µM.
Outline: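 SILAC light and heavy living HeLa cells in PBS at room temperature were labelled with 50 µM or 500 µM of an alkyne-tagged, disulfide-linked lysine probe, with forward and reverse label swaps. Mixed lysates were clicked to biotin-azide, trypsin-digested, captured on neutravidin, DTT-released, alkylated and analysed by LC-MS/MS on a TIMS-TOF Pro. R is the filtered median high-probe/low-probe MS1 peptide ratio per lysine, then the median across forward and reverse replicates. Ratios are capped at 20.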

Sequence of UniProt Q15149 (Q15149 whole entry): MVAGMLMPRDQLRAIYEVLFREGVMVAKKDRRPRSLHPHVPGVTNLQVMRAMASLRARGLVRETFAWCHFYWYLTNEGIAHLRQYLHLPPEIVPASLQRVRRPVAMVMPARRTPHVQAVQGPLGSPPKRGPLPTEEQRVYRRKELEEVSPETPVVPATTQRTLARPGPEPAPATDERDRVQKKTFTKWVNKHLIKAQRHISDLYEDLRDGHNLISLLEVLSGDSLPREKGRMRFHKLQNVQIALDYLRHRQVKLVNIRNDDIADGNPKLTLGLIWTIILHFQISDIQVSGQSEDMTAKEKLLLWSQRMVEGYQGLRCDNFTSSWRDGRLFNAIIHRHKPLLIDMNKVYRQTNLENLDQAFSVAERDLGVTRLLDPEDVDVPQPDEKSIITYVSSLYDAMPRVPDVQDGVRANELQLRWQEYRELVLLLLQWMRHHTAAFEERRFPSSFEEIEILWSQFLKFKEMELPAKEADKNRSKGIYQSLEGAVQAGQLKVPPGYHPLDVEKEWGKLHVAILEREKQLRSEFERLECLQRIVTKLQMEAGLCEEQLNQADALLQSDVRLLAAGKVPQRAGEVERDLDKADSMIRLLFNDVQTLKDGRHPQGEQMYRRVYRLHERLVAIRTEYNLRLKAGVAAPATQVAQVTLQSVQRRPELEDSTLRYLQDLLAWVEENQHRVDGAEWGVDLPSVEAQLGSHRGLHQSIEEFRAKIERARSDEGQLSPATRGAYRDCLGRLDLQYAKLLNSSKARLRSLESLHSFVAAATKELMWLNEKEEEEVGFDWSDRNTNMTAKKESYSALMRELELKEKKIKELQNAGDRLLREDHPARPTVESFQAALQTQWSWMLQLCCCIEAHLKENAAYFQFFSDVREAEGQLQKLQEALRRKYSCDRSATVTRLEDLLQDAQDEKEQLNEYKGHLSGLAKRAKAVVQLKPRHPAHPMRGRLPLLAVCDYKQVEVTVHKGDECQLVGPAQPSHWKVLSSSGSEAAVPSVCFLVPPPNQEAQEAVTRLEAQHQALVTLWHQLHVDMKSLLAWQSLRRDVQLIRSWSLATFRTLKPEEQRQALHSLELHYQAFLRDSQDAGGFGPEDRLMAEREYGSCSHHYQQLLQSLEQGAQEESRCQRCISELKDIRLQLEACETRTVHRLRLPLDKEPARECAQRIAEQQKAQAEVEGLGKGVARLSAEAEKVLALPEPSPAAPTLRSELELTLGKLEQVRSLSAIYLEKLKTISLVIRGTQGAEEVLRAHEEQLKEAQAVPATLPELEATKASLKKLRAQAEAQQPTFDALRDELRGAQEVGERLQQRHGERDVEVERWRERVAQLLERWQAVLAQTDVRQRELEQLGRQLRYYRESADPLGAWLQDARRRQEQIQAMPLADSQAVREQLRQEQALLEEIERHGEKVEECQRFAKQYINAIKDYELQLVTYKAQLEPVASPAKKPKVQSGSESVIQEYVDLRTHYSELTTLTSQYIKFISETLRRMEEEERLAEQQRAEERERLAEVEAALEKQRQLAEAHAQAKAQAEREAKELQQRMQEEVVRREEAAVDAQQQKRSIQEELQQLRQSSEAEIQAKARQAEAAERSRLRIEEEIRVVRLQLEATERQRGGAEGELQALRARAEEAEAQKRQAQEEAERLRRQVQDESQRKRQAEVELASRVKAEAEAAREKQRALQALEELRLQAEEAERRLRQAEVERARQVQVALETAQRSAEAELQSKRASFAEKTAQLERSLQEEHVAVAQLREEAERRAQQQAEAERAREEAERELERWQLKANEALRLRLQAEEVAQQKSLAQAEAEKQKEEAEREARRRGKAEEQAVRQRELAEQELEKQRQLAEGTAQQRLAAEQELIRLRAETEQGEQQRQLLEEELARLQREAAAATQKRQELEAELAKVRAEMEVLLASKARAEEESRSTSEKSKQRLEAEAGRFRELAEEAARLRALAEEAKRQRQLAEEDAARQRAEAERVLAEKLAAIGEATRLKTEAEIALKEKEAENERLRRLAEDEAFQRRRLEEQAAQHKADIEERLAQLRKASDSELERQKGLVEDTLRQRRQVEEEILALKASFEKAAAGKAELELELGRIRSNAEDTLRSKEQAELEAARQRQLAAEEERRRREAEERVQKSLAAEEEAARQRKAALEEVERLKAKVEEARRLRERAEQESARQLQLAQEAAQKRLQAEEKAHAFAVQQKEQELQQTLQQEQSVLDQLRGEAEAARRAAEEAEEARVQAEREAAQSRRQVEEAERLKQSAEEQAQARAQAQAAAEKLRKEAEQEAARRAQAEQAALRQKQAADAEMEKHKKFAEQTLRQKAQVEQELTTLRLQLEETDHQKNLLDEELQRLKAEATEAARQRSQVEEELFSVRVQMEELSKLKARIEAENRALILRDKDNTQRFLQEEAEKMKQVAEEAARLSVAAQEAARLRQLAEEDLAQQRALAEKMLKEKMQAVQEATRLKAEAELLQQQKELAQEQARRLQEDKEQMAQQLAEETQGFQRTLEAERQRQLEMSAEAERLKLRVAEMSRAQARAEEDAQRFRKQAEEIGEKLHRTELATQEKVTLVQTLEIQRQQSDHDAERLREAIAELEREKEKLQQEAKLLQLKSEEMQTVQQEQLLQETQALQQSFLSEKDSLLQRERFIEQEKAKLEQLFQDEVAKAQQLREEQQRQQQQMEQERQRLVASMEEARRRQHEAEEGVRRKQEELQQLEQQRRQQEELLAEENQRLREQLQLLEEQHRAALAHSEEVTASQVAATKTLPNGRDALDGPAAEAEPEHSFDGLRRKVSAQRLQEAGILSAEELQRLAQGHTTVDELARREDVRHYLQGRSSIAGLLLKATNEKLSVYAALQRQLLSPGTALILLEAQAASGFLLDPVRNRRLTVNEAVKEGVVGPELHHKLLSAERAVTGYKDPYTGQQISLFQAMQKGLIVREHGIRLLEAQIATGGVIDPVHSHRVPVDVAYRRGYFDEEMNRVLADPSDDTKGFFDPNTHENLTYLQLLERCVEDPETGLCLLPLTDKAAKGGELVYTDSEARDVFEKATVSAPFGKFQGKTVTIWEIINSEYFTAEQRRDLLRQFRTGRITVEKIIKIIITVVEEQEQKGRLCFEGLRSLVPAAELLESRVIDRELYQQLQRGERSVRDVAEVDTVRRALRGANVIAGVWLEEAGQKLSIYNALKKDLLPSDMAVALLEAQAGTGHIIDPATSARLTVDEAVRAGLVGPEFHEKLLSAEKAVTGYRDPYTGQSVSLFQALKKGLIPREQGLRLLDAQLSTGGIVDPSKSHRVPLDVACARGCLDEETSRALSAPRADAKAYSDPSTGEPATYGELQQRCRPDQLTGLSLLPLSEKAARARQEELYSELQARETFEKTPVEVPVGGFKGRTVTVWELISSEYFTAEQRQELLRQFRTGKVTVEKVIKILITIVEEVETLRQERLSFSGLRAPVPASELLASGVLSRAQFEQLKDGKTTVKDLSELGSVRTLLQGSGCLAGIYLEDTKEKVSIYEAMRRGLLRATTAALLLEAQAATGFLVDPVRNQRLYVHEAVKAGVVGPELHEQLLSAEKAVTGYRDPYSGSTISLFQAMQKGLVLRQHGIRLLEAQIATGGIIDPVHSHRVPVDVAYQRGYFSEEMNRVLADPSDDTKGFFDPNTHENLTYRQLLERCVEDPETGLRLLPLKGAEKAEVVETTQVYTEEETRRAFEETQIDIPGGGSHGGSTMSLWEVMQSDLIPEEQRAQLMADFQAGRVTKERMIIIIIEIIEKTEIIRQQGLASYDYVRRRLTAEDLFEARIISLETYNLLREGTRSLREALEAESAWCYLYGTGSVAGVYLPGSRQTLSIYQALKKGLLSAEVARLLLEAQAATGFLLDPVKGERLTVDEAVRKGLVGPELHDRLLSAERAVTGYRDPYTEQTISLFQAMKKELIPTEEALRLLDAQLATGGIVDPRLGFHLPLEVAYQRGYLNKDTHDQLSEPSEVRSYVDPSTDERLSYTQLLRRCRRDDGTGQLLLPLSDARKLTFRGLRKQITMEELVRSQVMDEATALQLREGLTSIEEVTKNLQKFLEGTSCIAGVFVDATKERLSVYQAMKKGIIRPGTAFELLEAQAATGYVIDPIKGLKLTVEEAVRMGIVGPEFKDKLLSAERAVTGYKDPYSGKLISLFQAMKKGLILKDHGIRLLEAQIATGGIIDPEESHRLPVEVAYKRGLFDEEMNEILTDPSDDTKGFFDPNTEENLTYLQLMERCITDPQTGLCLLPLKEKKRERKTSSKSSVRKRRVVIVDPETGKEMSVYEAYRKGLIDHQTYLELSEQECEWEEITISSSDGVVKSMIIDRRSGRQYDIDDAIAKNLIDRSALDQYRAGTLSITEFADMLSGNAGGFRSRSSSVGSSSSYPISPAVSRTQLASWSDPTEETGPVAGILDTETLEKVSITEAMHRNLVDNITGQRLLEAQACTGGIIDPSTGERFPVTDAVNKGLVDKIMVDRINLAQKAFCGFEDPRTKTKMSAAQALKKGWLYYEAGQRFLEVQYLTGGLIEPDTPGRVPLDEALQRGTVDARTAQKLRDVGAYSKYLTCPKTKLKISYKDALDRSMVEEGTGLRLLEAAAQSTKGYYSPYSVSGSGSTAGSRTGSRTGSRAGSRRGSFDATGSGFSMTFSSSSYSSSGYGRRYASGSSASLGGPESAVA
Sequence of UniProt P08670 (P08670 whole entry): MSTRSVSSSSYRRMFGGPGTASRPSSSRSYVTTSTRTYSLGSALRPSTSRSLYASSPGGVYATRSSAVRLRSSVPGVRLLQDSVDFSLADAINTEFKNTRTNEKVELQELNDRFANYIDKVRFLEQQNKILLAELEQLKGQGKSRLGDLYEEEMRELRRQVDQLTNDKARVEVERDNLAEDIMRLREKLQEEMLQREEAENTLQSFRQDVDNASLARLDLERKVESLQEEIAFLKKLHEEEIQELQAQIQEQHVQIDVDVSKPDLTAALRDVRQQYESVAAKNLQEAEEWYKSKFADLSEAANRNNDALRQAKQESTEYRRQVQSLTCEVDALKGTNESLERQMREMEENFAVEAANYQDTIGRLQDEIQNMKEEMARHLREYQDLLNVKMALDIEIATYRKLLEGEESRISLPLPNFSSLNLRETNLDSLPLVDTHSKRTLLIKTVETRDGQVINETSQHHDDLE

Going from “VIM (lysine site: K445) (UniProt P08670)” to UniProt P62258 (lysine site: K12), the “lysine labeling ratio R10:1” value falls from 10.9 to 7.18.

First: UniProt P08727 (lysine site: K140)
Second: HSPD1 (lysine site: K523) (UniProt P10809)
The “lysine labeling ratio R10:1” value of the first is lower: 2.21 for the first, 5.04 for the second.

Compared with “HSPA8 (lysine site: K257) (UniProt P11142)”, “SPTBN1 (lysine site: K1021) (UniProt Q01082)” is higher in “lysine labeling ratio R10:1” value: 3.1 for the first, 6.62 for the second.

Compared with “CDH13 (lysine site: K161) (UniProt P55290)”, UniProt Q9NY47 (lysine site: K270) is lower in “lysine labeling ratio R10:1” value: 6.29 for the first, 2.85 for the second.

Going from “TMEM30A (lysine site: K155) (UniProt Q9NV96)” to “THBS1 (lysine site: K306) (UniProt P07996)”, the “lysine labeling ratio R10:1” value rises from 2.09 to 2.27.

First: UniProt P48047 (lysine site: K84)
Second: DSG2 (lysine site: K72) (UniProt Q14126)
The “lysine labeling ratio R10:1” value of the first is higher: 4.75 for the first, 2.67 for the second.

Compared with “LAMB1 (lysine site: K1757) (UniProt P07942)”, “EPHA7 (lysine site: K272) (UniProt Q15375)” is lower in “lysine labeling ratio R10:1” value: 5.94 for the first, 2.33 for the second.

Compared with “HSP90B1 (lysine site: K142) (UniProt P14625)”, “KRT18 (lysine site: K317) (UniProt P05783)” is higher in “lysine labeling ratio R10:1” value: 2.93 for the first, 7.92 for the second.

First: PRDX6 (lysine site: K56) (UniProt P30041)
Second: MCAM (lysine site: K551) (UniProt P43121)
The “lysine labeling ratio R10:1” value of the first is lower: 3.23 for the first, 5.15 for the second.

Compared with “IMPDH2 (lysine site: K134) (UniProt P12268)”, UniProt Q9UHN6 (lysine site: K1220) is higher in “lysine labeling ratio R10:1” value: 2.5 for the first, 2.87 for the second.

Compared with UniProt P09758 (lysine site: K138), UniProt Q15149 (lysine site: K1520) is lower in “lysine labeling ratio R10:1” value: 5.06 for the first, 3.8 for the second.

Going from “MSN (lysine site: K538) (UniProt P26038)” to “LDHA (lysine site: K155) (UniProt P00338)”, the “lysine labeling ratio R10:1” value falls from 4.98 to 2.54.

Going from “EHD2 (lysine site: K220) (UniProt Q9NZN4)” to “CCT2 (lysine site: K154) (UniProt P78371)”, the “lysine labeling ratio R10:1” value rises from 2.14 to 3.78.

Compared with UniProt P16144 (lysine site: K510), UniProt Q15149 (lysine site: K2099) is higher in “lysine labeling ratio R10:1” value: 2.83 for the first, 4.12 for the second.

For “CCT8 (lysine site: K37) (UniProt P50990)”, the “lysine labeling ratio R10:1” value was 1.6 (active).
With “EEF1G (lysine site: K243) (UniProt P26641)” the “lysine labeling ratio R10:1” value was 1.4 (active).
In the case of “PLXNA3 (lysine site: K622) (UniProt P51805)”, the “lysine labeling ratio R10:1” value is reported as 1.94 (active).
In the case of “CLSTN1 (lysine site: K322) (UniProt O94985)”, the “lysine labeling ratio R10:1” value is reported as 0.805 (active).
“TFPI (lysine site: K68) (UniProt P10646)” was tested, and the “lysine labeling ratio R10:1” value was 1.41 (active).
“DYNC1H1 (lysine site: K3480) (UniProt Q14204)” was tested, and the “lysine labeling ratio R10:1” value was 1.73 (active).
In the case of “BCAP31 (lysine site: K204) (UniProt P51572)”, the “lysine labeling ratio R10:1” value is reported as 1.82 (active).
With “RPLP0 (lysine site: K106) (UniProt P05388)” the “lysine labeling ratio R10:1” value was 0.868 (active).
In the case of “FAM120A (lysine site: K673) (UniProt Q9NZB2)”, the “lysine labeling ratio R10:1” value is reported as 1.15 (active).
For “FBLN1 (lysine site: K59) (UniProt P23142)”, the “lysine labeling ratio R10:1” value was 1.25 (active).
For “PLXND1 (lysine site: K1182) (UniProt Q9Y4D7)”, the “lysine labeling ratio R10:1” value was 0.824 (active).
“ITGAV (lysine site: K514) (UniProt P06756)” was tested, and the “lysine labeling ratio R10:1” value was 0.678 (active).
